Results as given in PubChem BioAssay AID1778 (Sanford-Burnham Center for Chemical Genomics, 2009).
Among all 290,000 compounds or so, about 260 (0.09%) were called active. Rule as the data show it: active = inhibition above about 50%; inactive = the rest. For the sample, actives were picked, then their nearest neighbours and some compounds at random. Potency and affinity values are given separately.

These compounds were tested against Kappa-type opioid receptor (Homo sapiens) (UniProt P41145) (assay: kappa opioid receptor blockers – cell-based, luminescence, uHTS (AID 1778)). Conditions: KOR beta-arrestin recruitment, antagonist mode, stronger effect = higher value; at 10 µM unless noted.
Chain of Kappa-type opioid receptor (Homo sapiens) (P41145 whole entry, looked up): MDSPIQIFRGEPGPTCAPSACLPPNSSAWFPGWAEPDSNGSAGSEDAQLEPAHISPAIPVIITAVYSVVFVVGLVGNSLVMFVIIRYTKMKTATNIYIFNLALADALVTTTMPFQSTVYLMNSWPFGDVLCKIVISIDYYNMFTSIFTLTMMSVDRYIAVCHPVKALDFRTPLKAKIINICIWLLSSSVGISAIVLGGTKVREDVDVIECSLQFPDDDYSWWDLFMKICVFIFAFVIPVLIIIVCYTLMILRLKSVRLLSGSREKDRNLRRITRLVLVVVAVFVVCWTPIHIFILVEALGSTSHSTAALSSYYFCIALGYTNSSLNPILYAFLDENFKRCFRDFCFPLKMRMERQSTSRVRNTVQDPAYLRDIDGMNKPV

Compound | inhibition
Cc1ccc(NC(=O)C2CCN(S(=O)(=O)c3ccc4c(c3)NC(=O)C(C)S4)CC2)c(C)c1 (stereo not drawn) | 11.1% (inactive)
CCc1cc2c(=O)[nH]c(-c3ccccn3)nc2s1 | 104% (active)
CC1=NN(c2ccccc2)C(=O)/C1=C\C=C\c1ccccc1 | -34.7% (inactive)
COc1ccc(NC(=S)NC(NC(=O)c2ccc(Cl)cc2Cl)C(Cl)(Cl)Cl)c([N+](=O)[O-])c1 (stereo not drawn) | 36.4% (inactive)
O=C(O)c1ccc(N/N=C/c2cccc3nccnc23)cc1 | 14.2% (inactive)
CSc1sc2ccccc2[n+]1CCCS(=O)(=O)[O-] | 21.2% (inactive)
COCCSc1nnc(NC(=O)CSc2ccccc2)s1 | -18.1% (inactive)
Cc1ccc(N2CCCn3c2nc2c3c(=O)n(CCN3CCOCC3)c(=O)n2C)cc1 | -16.1% (inactive)
O=C(Nc1nccs1)c1cc(Cl)ccc1[N+](=O)[O-] | 8.6% (inactive)
O=C(NC(=S)N1CCN(c2ccc(C(F)(F)F)cc2[N+](=O)[O-])CC1)c1cccs1 | 6.2% (inactive)
COc1ccc(C2(NC(C)=O)CCN(C(=O)c3cccs3)CC2)cc1 | -9.8% (inactive)
C#CCOCCOCCOCCNc1nc(N2CCN(C(=O)[C@H](Cc3ccc(O)cc3)n3cc([C@@H](N)CC(C)C)nn3)CC2)nc(N2CCN(C(=O)[C@H](Cc3cc4ccccc4[nH]3)n3cc([C@@H](N)CC(C)C)nn3)CC2)n1 | 10.8% (inactive)
CC(CN1CCN(C)CC1)OC(=O)c1ccccc1 (stereo not drawn) | -12.4% (inactive)
COc1ccc(C)cc1NC(=O)C(Sc1nnc(Nc2cc(C)ccc2OC)s1)c1ccccc1 (stereo not drawn) | -5.6% (inactive)
O=C(N/N=C(\c1ccccc1)c1cccnc1)c1cc(O)ccc1O | -0.3% (inactive)
COc1ccccc1NC(=O)c1ccc(CSc2ncccn2)cc1 | 7.4% (inactive)
NS(=O)(=O)c1ccc(CCNC(=O)CSc2nc3ccsc3c(=O)n2CCCCC(=O)O)cc1 | 3% (inactive)
O=S(=O)(O)c1cccc2c(N=Nc3ccc(O)c4ncccc34)cccc12 | -7.2% (inactive)
N#CCC(=O)NNC(=S)NC(=O)C(c1ccccc1)c1ccccc1 | -32.2% [at 20 µM] (inactive)
CCOc1ccc(/C=C2\SC(=S)N(C(C(=O)O)c3ccccc3)C2=O)cc1OC (stereo not drawn) | 9.7% (inactive)
CCOC(=O)N1CCN(C(=O)Nc2sc3nc4n(c(=O)c3c2C)CCC(C)CC4)CC1 (stereo not drawn) | -7.4% (inactive)
O=C(Nc1nc(-c2ccccn2)cs1)c1cc(Cl)ccc1[N+](=O)[O-] | 86.8% (active)
COC(=O)c1cc(C(=O)NCC2CCCCC2)cc([N+](=O)[O-])c1 | 7.5% (inactive)
C/C(=N\NC(=O)c1ccc2c(c1)OCO2)c1cccnc1 | 14.6% (inactive)

Compound | inhibition
C/C(=N\NC(=O)C(c1ccccc1)c1ccccc1)c1ccccn1 | 81.1% (active)
Cc1cccnc1Nc1nc(-c2ccccc2)cs1 | 1.5% (inactive)
Cc1sc2nc(C3CC3)nc(N3CCN(C(=O)c4ccccc4F)CC3)c2c1C | 4.1% (inactive)
O=C(NCc1ccccc1Cl)c1cc(=O)[nH]c2ccccc12 | 4.5% (inactive)
CN1CCC(N(C)S(=O)(=O)c2ccc(F)cc2F)CC1 | -33.5% (inactive)
O=C(Nc1nnc(SCc2ccc(F)cc2)s1)c1cccnc1Cl | 13% (inactive)
COCCn1c(=N)c(S(=O)(=O)c2ccc(F)cc2)cc2c(=O)n3cccc(C)c3nc21 | -2.3% (inactive)
C/C(=N\Nc1ccc(Cl)cc1)c1ccccn1 | 1.2% (inactive)
COc1ccc(N=Nc2nc(-c3ccccc3)c(-c3ccccc3)[nH]2)cc1 | 28.4% (inactive)
Cc1ccc(C(=O)Nc2ccccc2Sc2ccccc2)cc1 | 5.8% (inactive)
CCOc1cccc(C(=O)N(Cc2cccc(F)c2)C2CCS(=O)(=O)C2)c1 (stereo not drawn) | -33.2% (inactive)
Cc1ccc(NC(=S)NCCCN2CCOCC2)cc1C | 50% (active)
Cc1ccc(SC[C@H](CC(C)C)N2CCN(C)CCC2=O)cc1 | 30.9% (inactive)
O=C(Nc1ccc(C(F)(F)F)cc1)c1ccc2ncsc2c1 | -15.9% (inactive)
COc1ccc(C(=O)/C=C/C(=O)N(Cc2ccc(F)cc2)C(C(=O)NC2CCCCC2)c2ccncc2)c(O)c1 (stereo not drawn) | 6.8% (inactive)
COc1cccc(NC(=O)CSc2ccc3nnc(-c4ccccn4)n3n2)c1 | 3% (inactive)
COc1cccc2sc(Nc3nc(-c4ccncc4)cs3)nc12 | -21.7% (inactive)
COc1ccc(C(NC(=O)c2ccc(=O)[nH]c2)C(=O)Nc2ccc(C(C)C)cc2)cc1 (stereo not drawn) | -5% (inactive)
O=C(c1cccs1)N(C(=O)c1cccs1)c1ccc(Br)cn1 | -21.5% (inactive)
CC(C)Oc1ccc(N2CC(C(=O)Nc3ccccn3)CC2=O)cc1 (stereo not drawn) | 19.8% [at 20 µM] (inactive)
Cn1ccnc1Sc1ccccc1[N+](=O)[O-] | 6.9% (inactive)
Cc1ccc(S(=O)(=O)Nc2cccc3ncccc23)s1 | 107% (active)
COCCN=c1scc(-c2ccccc2)n1/N=C/c1c[nH]c2ccccc12 | 38.5% (inactive)
CCOc1ccc(C(=O)Nc2ccc3c(c2)OCCO3)cc1 | -31.1% (inactive)

Compound | inhibition
COc1ccc(N2CCN(C(=O)c3cc4c(=O)n(Cc5ccccc5)ccc4nc3C)CC2)cc1 | -13.1% (inactive)
CCN(CC(=O)Nc1ccccc1C(F)(F)F)C(=O)CCc1nc2ccccc2c(=O)[nH]1 | -11.6% (inactive)
O=C(CSc1nnc(NC(=O)c2ccc(F)cc2)s1)NCc1ccco1 | 22.3% (inactive)
COCc1nnc(NC(=O)c2ccc(NC(C)=O)cc2)s1 | 21% (inactive)
NNC(=O)c1cc(-c2cccs2)nc2ccccc12 | 40.8% (inactive)
COc1ccc(C(=O)CSc2ncn[nH]2)cc1OC | 16.2% (inactive)
CCOc1ccc(S(=O)(=O)N(C)CC(=O)NCc2ccco2)cc1 | 5% (inactive)
CCN=c1scc(-c2ccc3c(c2)NC(=O)CO3)n1N=C1CCCC1 | 15.3% (inactive)
CCOC(=O)/C(C#N)=C\c1ccco1 | -16.4% (inactive)
Cc1ccc(N=Nc2cc(C)ccc2O)c(C)c1 | 19.5% (inactive)
N=C1SCC(=O)N1c1ccccc1Cl | 16.3% (inactive)
Cn1ccnc1Sc1cc(NCCCO)c([N+](=O)[O-])c2nonc12 | 41.5% (inactive)
C=CCn1c(O)c(N=NC(=S)Nc2cccc(C)c2)c2ccccc21 | 34% (inactive)
Cc1nc(Cl)c(Cl)n1CCOc1ccccc1 | -4.6% (inactive)
CCOC(=O)Cc1[nH]nc2c1C(Cc1ccccc1)C(C#N)=C(N)O2 (stereo not drawn) | -4.1% (inactive)
Cc1cc(C(c2ccc(C)o2)c2ccc(C)o2)c(O)c([N+](=O)[O-])c1 | -22.8% (inactive)
Cc1ccc(S(=O)(=O)Nc2cccc3ncccc23)cc1 | 14.1% (inactive)
Cc1ccc(NC(=S)NCCCN2CCOCC2)cc1 | 6.6% (inactive)
O=C(N/N=C/c1cc(Br)cc([N+](=O)[O-])c1O)c1ccc(NC(=O)c2ccc(F)cc2)cc1 | -22.2% (inactive)
C/C(=N\S(=O)(=O)c1ccc(C)cc1)NC(=S)Nc1ccc(C)cc1 | -12% (inactive)
Cc1cc(OCC(=O)Nc2ccc(S(=O)(=O)N3CCN(C)CC3)cc2)ccc1Cl | -13.3% (inactive)
O=C(O)c1ccc(Nc2cc(Cl)c3nonc3c2[N+](=O)[O-])cc1 | 27.4% (inactive)
COc1ccc(C[C@@H]2CN3C(=NC[C@@H]3C)N2C[C@H](C)NC(=O)c2ccc(C)c(Br)c2)cc1 | 40% (inactive)
Cc1cccc(Cc2cnc(NC(=O)c3ccc(C)o3)s2)c1 | -9.9% (inactive)

Compound | inhibition
Cc1ccc(NC(=O)CC(C)CC(=O)NCc2ccccc2)cc1Cl (stereo not drawn) | -17.8% (inactive)
CNC(=S)N1N=C(c2ccc(C)cc2)CC1c1ccc(N(C)C)cc1 (stereo not drawn) | 7.7% (inactive)
COc1ccc(Cn2c(=O)c3[nH]cnc3n(-c3ccccc3C)c2=O)cc1 | -13.7% (inactive)
COc1ccc(-c2nnc(NC(=O)c3ccc4c(c3)OCCO4)o2)cc1 | 29.6% (inactive)
CC(C)N(C(=O)COC(=O)c1ccccc1C(=O)c1ccc(Cl)c([N+](=O)[O-])c1)C(C)C | 24.3% (inactive)
CCc1nc(N2CCN(C(C)=O)CC2)c2c3c(sc2n1)CC(C(C)(C)C)CC3 (stereo not drawn) | -42.9% [at 20 µM] (inactive)
CCCOCn1cc(F)c(=O)[nH]c1=O | 20.7% (inactive)
Oc1ccc(CN2CCCCC2)c2cccnc12 | -7.4% (inactive)
Cc1ccc(CN(C(=O)Cn2nnc3ccccc32)C(C(=O)NCc2ccco2)c2cccs2)cc1 (stereo not drawn) | 17.9% (inactive)
Cc1cccc(NC(=O)CSc2cccc3cccnc23)c1 | -3% (inactive)
O=C(O)c1ccccc1S(=O)(=O)NCC(O)COc1ccc(Br)cc1 (stereo not drawn) | 22.9% (inactive)
Cc1cc(Cl)ccc1NC(=O)Cn1cncn1 | -2.4% (inactive)
O=C1COc2ccc(C(=O)CSc3nnc(NCc4ccccc4)s3)cc2N1 | 21.4% (inactive)
CC1(C)CC(=O)CC(=Nc2ccc3[nH]c(=O)[nH]c3c2)C1 | 17.9% (inactive)
CN1CC(=O)N(CC(=O)NCc2ccc(F)cc2)c2ccccc2C1=O | 3% (inactive)
COc1cc(NC(=O)CN2C(=O)CN(C)C2=O)c(C)cc1[N+](=O)[O-] | -7.1% (inactive)
CC(C)(C)C1CCc2c(sc(NC(=O)c3cccs3)c2C(N)=O)C1 (stereo not drawn) | -55.5% (inactive)
CCOc1ccc(N=Nc2ccc(O)c3ncccc23)cc1 | 32% (inactive)
Cc1ccccc1NC(=O)COC(=O)c1ccc(S(C)(=O)=O)c([N+](=O)[O-])c1 | 53.9% [at 20 µM] (active)
CCCCN(CCCNC(=O)C1CCN(S(=O)(=O)N2CCOCC2)CC1)Cc1ccccc1 | 28.7% (inactive)
OCC1(Cc2cccc(Cl)c2)CCCN(Cc2sc(N3CCCC3)nc2Cl)C1 (stereo not drawn) | -39.6% [at 20 µM] (inactive)
